# The other results are listed elsewhere or left out. A number with no mark means an inactive call.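 Rule for the calls: active = fluorescence interference ratio at or below 0.8 quencher or at or above a set limitenhancer; inactive = the rest.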
# Assay: Cy5-DNA-NS3h complex fluorescence interference, confirmation, artefact control for HCV NS3 helicase inhibitor project, biochemical, ChemBridge library (AID 720489)
# Details: Cy5-dT15 DNA/NS3h fluorescence interference counterscreen; at 100 µM
compound,measurement,value
CCOc1cc(C=C2C(=O)NC(=O)NC2=O)cc(Br)c1OCCOc1ccccc1C,fluorescence interference ratio,0.809
